Screening data as filed in PubChem.
In the library only some 22% were active in any assay of this set; here they are far more common.
CYP2C9 inhib: human CYP2C9 inhibition. 96,000 compounds, 20% hits. CYP2C9 Supersomes, luciferin-H conversion, luminescence. P11712. inhibition, % at 5 µM;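 active means blocking of liver enzyme CYP2C9 beyond about 50% at 5 µM, limit read from the data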
Target sequence (P11712 whole entry, looked up): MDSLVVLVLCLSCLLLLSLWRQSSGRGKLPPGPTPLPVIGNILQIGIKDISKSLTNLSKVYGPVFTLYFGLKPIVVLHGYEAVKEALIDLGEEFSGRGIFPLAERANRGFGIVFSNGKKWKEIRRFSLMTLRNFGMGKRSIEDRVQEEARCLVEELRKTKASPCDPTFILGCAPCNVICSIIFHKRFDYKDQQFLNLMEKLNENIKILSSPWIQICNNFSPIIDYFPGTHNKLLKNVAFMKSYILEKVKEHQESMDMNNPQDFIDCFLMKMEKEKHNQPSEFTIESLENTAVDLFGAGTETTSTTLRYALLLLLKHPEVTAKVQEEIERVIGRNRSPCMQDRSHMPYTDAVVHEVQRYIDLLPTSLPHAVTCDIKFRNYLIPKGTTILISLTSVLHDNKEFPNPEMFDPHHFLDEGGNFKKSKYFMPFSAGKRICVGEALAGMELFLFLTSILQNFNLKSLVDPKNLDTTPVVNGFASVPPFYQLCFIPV
CYP2C19 activ: activators of human cytochrome P450 2C19; P33261; recombinant CYP2C19, luciferin-H EGE luminescence; stronger effect = higher value; 0 = fully inhibited enzyme, 1 = untreated enzyme; activation factor at 5 µM; 96,000 tested, under 10 active;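 active means activation factor of at least 2 at 5 µM in the primary screen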;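 further: 0 = wells with 2.5 mM tranylcypromine and 1 = vehicle-only wells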
CYP2C9 activ: activators of human CYP2C9 | 96,000 compounds, 1.4% hits | P11712 | AID 1024 | recombinant CYP2C9, luciferin-H conversion, luminescence; stronger effect = higher value; factor 1 = untreated enzyme, 0 = blocked | activation factor at 5 µM;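 active means activation factor of 2 or more for CYP2C9 at a 5 µM dose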;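 further: 0 = sulfaphenazole-blocked wells and 1 = vehicle-only wells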
CYP2C19 inhib: human CYP2C19 inhibition; P33261; CYP2C19 Supersomes, luciferin-H EGE luminescence, 30 min; inhibition, % at 5 µM; 96,000 compounds, 21% hits; AID 778;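 active means CYP2C19 inhibition above a set limit at 5 µM in the primary screen, cut at about 50% in these data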;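 further: plate controls were negative control wells for no effect and 2.5 mM tranylcypromine positive control for full effect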
Measles CPE: protection of cells from measles virus | Measles virus-infected cells, CPE protection, absorbance | 140,000 compounds, 1.5% hits | protection (pct of control), % at 4 µM; in the data active means protection mostly above about 24%, no sharp cut-off; inactive means mostly below about 26%
The depositor's hits bear a star.

O=C(Nc1cccnc1)c1ccc2c(c1)C(=O)N(Cc1cccnc1)C2=O was read as CYP2C9 inhib 27.0, CYP2C19 activ 1.1, CYP2C9 activ 0.7, CYP2C19 inhib -13.3 and Measles CPE 4.1.
Cc1ccc(N(CN2C(=O)NC(C)(C)C2=O)CN2C(=O)NC(C)(C)C2=O)cc1 was read as CYP2C9 inhib -2.7, CYP2C19 activ 0.5, CYP2C9 activ 1, CYP2C19 inhib 51.3* and Measles CPE 9.7.
Cc1ccc(S(=O)(=O)Cc2ccc(C(=O)N3CCCC3)o2)cc1 was read as CYP2C9 inhib 19.0, CYP2C19 activ 0.4, CYP2C9 activ 0.8, CYP2C19 inhib 58.5* and Measles CPE 5.6.
Screening c1ccc2c(C3=NNC(=NC4CC4)SC3)c[nH]c2c1 returned Measles CPE 28.3.
`COc1ccc(OC)c(C2C3=C(N=C4SCC(=O)N42)c2ccccc2CC3)c1` (stereo unspecified) gave CYP2C9 inhib 47.3, CYP2C19 activ 0.6, CYP2C9 activ 0.5, CYP2C19 inhib 44.2 and Measles CPE 7.5.
For Cc1cccc2cc(CN(Cc3ccc(F)cc3)Cc3nnnn3C3CCCC3)c(=O)[nH]c12 the results were CYP2C9 inhib 13.7, CYP2C19 activ 1.1, CYP2C9 activ 0.9, CYP2C19 inhib -5.3 and Measles CPE 6.0.
CCOC(=O)N1CCN(C(=O)CCCn2nc(C)c3sc4ccccc4c3c2=O)CC1 was read as CYP2C9 inhib -136.9, CYP2C19 activ 0.9, CYP2C9 activ 2.4*, CYP2C19 inhib 5.2 and Measles CPE 9.0.
`CN(C)S(=O)(=O)c1ccc(Cl)c(NC(=O)c2ccncc2)c1` gave Measles CPE 8.5.
Screening Cc1noc(C)c1C(c1ccccc1)S(=O)(=O)c1ccccc1 (stereo unspecified) returned Measles CPE 9.4.
For Cc1ccc(S(=O)(=O)N(CC(=O)N2CCC(C(N)=O)CC2)Cc2ccc(F)cc2)cc1 the results were CYP2C9 inhib 38.1, CYP2C19 activ 0.7, CYP2C9 activ 0.6, CYP2C19 inhib 30.4 and Measles CPE 23.8.
`Cc1ccnc(NS(=O)(=O)c2ccc(NC(=O)C3CCCO3)cc2)n1` (stereo unspecified) gave CYP2C9 inhib 0.8, CYP2C19 activ 1, CYP2C9 activ 1, CYP2C19 inhib 0.1 and Measles CPE 5.8.
`Cc1nn(-c2ccccc2)c(C)c1C(=O)OCC(=O)c1c(N)n(CC(C)C)c(=O)n(C)c1=O` gave CYP2C9 inhib 61.3*, CYP2C19 activ 0.6, CYP2C9 activ 0.4, CYP2C19 inhib 39.0 and Measles CPE 9.6.
C(=N\Nc1ncnc2sc3c(c12)CCC3)/c1ccncc1 was read as CYP2C9 inhib 82.1*, CYP2C19 activ 0.2, CYP2C9 activ 0.2, CYP2C19 inhib 83.2* and Measles CPE 2.0.
Screening O=C(Cn1cc(C(=O)COc2ccccc2)c2ccccc21)NCc1ccco1 returned CYP2C9 inhib 78.0*, CYP2C19 activ 0.6, CYP2C9 activ 0.2, CYP2C19 inhib 38.8 and Measles CPE 17.9.
`CCOC(=O)c1ccoc1CSCc1ccc(C(=O)OC)o1` gave CYP2C9 inhib 71.8*, CYP2C19 activ 0.7, CYP2C9 activ 0.3, CYP2C19 inhib 29.8 and Measles CPE 11.9.
For O=c1c2c3nc4ccccc4nc3n(CC3CCCO3)c2ncn1CCc1ccccc1 (stereo unspecified) the results were CYP2C9 inhib 14.7, CYP2C19 activ 0.8, CYP2C9 activ 0.9, CYP2C19 inhib 19.0 and Measles CPE 18.9.
`Cc1ccn2cc(CCNS(=O)(=O)c3ccc4c(c3)OCCO4)nc2c1` gave CYP2C9 inhib -41.6, CYP2C19 activ 0.2, CYP2C9 activ 1.4, CYP2C19 inhib 79.0* and Measles CPE 3.6.
`Cn1c(SCCOc2ccc(Cl)cc2)nnc1-c1ccncc1` gave CYP2C9 inhib 31.1, CYP2C19 activ 0.2, CYP2C9 activ 0.7, CYP2C19 inhib 78.5* and Measles CPE 7.2.
For CNc1oc(-c2ccc(C)cc2)nc1P(=O)(c1ccccc1)c1ccccc1 the results were CYP2C9 inhib 81.0*, CYP2C19 activ 0.8, CYP2C9 activ 0.2, CYP2C19 inhib 24.9 and Measles CPE 5.7.
CCOc1ccc(Nc2nc(Cc3nnc(SCC(=O)NC4CCCCC4)n3C)cs2)cc1 was read as CYP2C9 inhib 91.0*, CYP2C19 activ 0.2, CYP2C9 activ 0.1, CYP2C19 inhib 79.3* and Measles CPE 3.4.
C/C(=N\NC(=O)CSCc1ccc(Cl)cc1)c1ccc2c(c1)OCCO2 was read as CYP2C9 inhib 64.4*, CYP2C19 activ 0.2, CYP2C9 activ 0.4, CYP2C19 inhib 84.1* and Measles CPE 1.1.
